Records with an inconclusive call do not appear. Calls of active or inactive are those of the source. The call rests on the fitted dose curve; in most records, active means well fitted curve in the direction sought with a large enough effect; inconclusive means small, poorly fitted or top-dose-only effect, or another doubt; inactive means no such curve, though single readings can be large; an effect the other way counts as inactive or inconclusive.
Legend:
NIH3T3 = experiment: qHTS assay to identify novel small-molecules to repurpose for Merkel cell carcinoma treatment (AID 1296009); conditions: MCC and control cell lines, CellTiter-Glo viability, 72 h; at 44.8 µM (top of the series) unless noted; further: nearly all actives have a fitted effect of over 60% in size
Outline: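 Cell viability, measured as CellTiter-Glo luminescence, was normalized between DMSO and no-cell wells. The cells had been exposed to 8- or 11-point compound dilutions for 72 hr at 37 degree celsius.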

C33A = experiment: Primary qHTS to identify gynecologic anti-cancer compounds using libraries of approved drugs and bioactive compounds (AID 1345084); conditions: Gynecologic cancer cell panel viability, ATPlite luminescence, 48 h; series mostly up to 57.5 µM; further: nearly all actives have a fitted effect of over 55% in size
Outline: (§1)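 Five-point cytotoxicity, 48 h drug exposure at 37 C, 5% CO2, on cells seeded 16 h beforehand. ATP content read by ATPlite luminescence.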

CAOV3 = experiment: as above; conditions: Gynecologic cancer cell panel viability, ATPlite luminescence, 48 h; series mostly up to 57.5 µM
Outline: as §1

CASKI = experiment: as above; conditions: Gynecologic cancer cell panel viability, ATPlite luminescence, 48 h; series mostly up to 57.5 µM
Outline: as §1

Es-2 = experiment: as above; conditions: Gynecologic cancer cell panel viability, ATPlite luminescence, 48 h; series mostly up to 57.5 µM
Outline: as §1

HeLa = experiment: as above; conditions: Gynecologic cancer cell panel viability, ATPlite luminescence, 48 h; series mostly up to 57.5 µM
Outline: as §1

Hek293T = experiment: as above; conditions: Gynecologic cancer cell panel viability, ATPlite luminescence, 48 h, control line for the selectivity index; series mostly up to 57.5 µM
Outline: as §1

JEG-3 = experiment: as above; conditions: Gynecologic cancer cell panel viability, ATPlite luminescence, 48 h; series mostly up to 57.5 µM
Outline: as §1

Measured: Potency

CC(CCO)CCC1C2(C)CCCC(C)(C)C2CC[C@@]1(C)O (stereo partly specified)
inactive: all assays above

C=C1C(OC(C)=O)CCC2(C)CC3(O)OC(=O)C(C)=C3CC12 (stereo unspecified)
inactive: all assays above

O=C(OC[C@H]1O[C@@H](Oc2ccccc2CO)[C@H](O)[C@@H](O)[C@@H]1O)c1ccccc1
inactive: all assays above

CC(C)C(NC(=O)c1ccc(O)cc1)C(=O)N1CCCC1C(=O)Nc1c(O)cccc1C(=O)O (stereo unspecified)
inactive: NIH3T3 inactive [at 17.4 µM] | C33A | CAOV3 | CASKI | Es-2 | HeLa | Hek293T | JEG-3

CC1(C)[C@@H]2CC=C(CO[C@@H]3O[C@H](CO[C@@H]4OC[C@H](O)[C@H](O)[C@H]4O)[C@@H](O)[C@H](O)[C@H]3O)[C@H]1C2
inactive: NIH3T3 inactive [at 17.4 µM] | C33A | CAOV3 | CASKI | Es-2 | HeLa | Hek293T | JEG-3

C=CCC1=C[C@]2(OC)[C@H](C)[C@@H](c3ccc(OC)c(OC)c3)O[C@]2(OC)CC1=O
inactive: all assays above

CC(C)CC(=O)OC[C@@]1(O)C[C@@]23CC[C@H]4[C@@](C)(CCC[C@@]4(C)C(=O)O)[C@@H]2CC[C@@H]1C3
inactive: NIH3T3 inactive [at 17.4 µM] | C33A | CAOV3 | CASKI | Es-2 | HeLa | Hek293T | JEG-3

C=C1C[C@H](O)[C@@H](O)[C@@]2(C)C1[C@@H](O)[C@H]1OC(=O)C3[C@@H](C)[C@@H](O)[C@H](O)C2[C@]31C (stereo partly specified)
inactive: all assays above

C[C@H]1[C@H](C)CC[C@]2(C(=O)O)CC[C@]3(C)C(=CCC4[C@@]5(C)C[C@@H](O)[C@H](O)C(C)(C)C5CC[C@]43C)[C@H]12 (stereo partly specified)
inactive: NIH3T3 inactive [at 17.4 µM] | C33A | CAOV3 | CASKI | Es-2 | HeLa | Hek293T | JEG-3

C=C1CCC2[C@@](C)(C(=O)O)CCC[C@@]2(C)[C@@H]1CCc1ccoc1 (stereo partly specified)
inactive: all assays above

CNc1nc(Cc2ccccc2)nc2c1CCNC[C@@H]2C
inactive: all assays above

O=C(OCc1ccccc1O[C@@H]1O[C@H](CO)[C@@H](O)[C@H](O)[C@H]1O)C1(O)C=CCCC1O (stereo partly specified)
inactive: NIH3T3 inactive [at 17.4 µM] | C33A | CAOV3 | CASKI | Es-2 | HeLa | Hek293T | JEG-3

CN(C)CC(c1ccc(O)cc1)C1(O)CCCCC1 (stereo unspecified)
inactive: all assays above

CCC(C)/C=C(C)/C=C/C1=CC2=CC(=O)C(C)(O)C(OC(C)=O)C2CO1 (stereo unspecified)
inactive: all assays above

O=C(/C=C/c1ccc(O)c(O)c1)O[C@@H]1[C@@H](O)[C@H](OC2CCCCC2O)O[C@H](CO)[C@H]1O (stereo partly specified)
inactive: NIH3T3 inactive [at 17.4 µM] | C33A | CAOV3 | CASKI | Es-2 | HeLa | Hek293T | JEG-3

C[C@H]1[C@@H](O)[C@H](O)C2[C@]3(C)C([C@@H](O)[C@H]4OC(=O)[C@@H]1[C@@]24C)[C@](C)(O)C=C[C@H]3O[C@@H]1O[C@H](CO)[C@@H](O)[C@H](O)[C@H]1O (stereo partly specified)
inactive: NIH3T3 inactive [at 17.4 µM] | C33A | CAOV3 | CASKI | Es-2 | HeLa | Hek293T | JEG-3

Cc1cc(CO)c(O)c(C(=O)CC2CC(=O)NC(=O)C2)c1
inactive: all assays above

From PubChem BioAssay (NCATS)
